# Source: PubChem BioAssay (Tox21)
# Results filed as inconclusive are left out. Active and inactive are the calls of the source. Calls come from the whole dose curve; as a rule, active = well fitted curve in the direction sought with a large enough effect in the repeat runs; inconclusive = weak or mixed curves; inactive = no such curve, though single readings can be large; an effect the other way counts as inactive or inconclusive.
# Assay: qHTS assay to identify small molecule agonists of the retinoic acid receptor (RAR) signaling pathway (AID 1159553); note: potency is the fitted concentration of half-maximal effect
# Conditions: C3RL4 RARE luciferase reporter, agonist, 6 h; series mostly up to 73.3 µM; activation: at the top concentration
# Summary of the method: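 Compounds dissolved in DMSO were pinned onto C3RL4 cells seeded the previous day, and plates were held 6 hr at 37 C. RARE-driven luciferase output was then read by luminescence.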
# % is set by controls: 0 for no effect and ±100 for the full control effect.
SMILES,activation,Potency
O=C1CCCCCCCCCCCCCC1,-2.85% (inactive),
COc1cc(/C=C/C(=O)CC(=O)/C=C/c2ccc(O)c(OC)c2)ccc1O,,9.75 µM (active)
Cc1ccc2nc(-c3ccc(N)cc3)sc2c1S(=O)(=O)O,,0.426 µM (active)
c1ccc2cc3c4ccccc4c4ccccc4c3cc2c1,-1.83% [at 94.8 µM] (inactive),
CCCOC(=O)c1ccc(O)cc1,,54.5 µM (active)
CCCCCCCCCCCCCCCCC(C(=O)O)C(O)(CC(=O)O)C(=O)O (configuration not stated),0.4% (inactive),
NCc1cccc(C2CCN(C(=O)c3ccc(C#Cc4ccccc4F)o3)CC2)c1,2.06% (inactive),
C=CCc1cc(S(=O)(=O)c2ccc(O)c(CC=C)c2)ccc1O,-3.63% (inactive),
Oc1ccc(Cl)cc1C1CCCC1,-6.26% (inactive),
CCCCCCCCCCCCCCCCCCNC(=O)OC1CCN(C(=O)OC[C@H](COC(=O)N(Cc2cccc[n+]2CC)C(=O)c2ccccc2OC)OC)CC1,-11.9% (inactive),
S=C1NC=NC2N=CNC12 (configuration not stated),0.0498% (inactive),
O=C(CCCCCCCCc1cccnc1)N1CCC(C=C(c2ccccc2)c2ccccc2)CC1,-8.17% (inactive),
O=C(N[C@H](CO)[C@H](O)c1ccc([N+](=O)[O-])cc1)C(Cl)Cl,-0.0203% (inactive),
CC(Cc1ccc(O)c(O)c1)C(C)Cc1ccc(O)c(O)c1 (configuration not stated),3.32% (inactive),
CC1=C(/C=C/C(C)=C/C=C/C(C)=C\C(=O)O)C(C)(C)CCC1,,0.0194 µM (active)
C[C@H]1O[C@@H](O[C@H]2CC[C@@]3(C)[C@H](CC[C@@H]4[C@@H]3C[C@@H](O)[C@]3(C)[C@@H](C5=CC(=O)OC5)CC[C@]43O)C2)C[C@H](O)[C@@H]1O[C@H]1C[C@H](O)[C@H](O[C@H]2C[C@H](O)[C@H](O[C@@H]3O[C@H](CO)[C@@H](O)[C@H](O)[C@H]3O)[C@@H](C)O2)[C@@H](C)O1,-2.57% (inactive),

# Assay: qHTS assay to identify small molecule antagonists of the estrogen related receptor (ERR) signaling pathway - cell viability counter screen (AID 1224818);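 note: viability measured after 17.5 h of compound exposure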
# Conditions: ERR reporter cell line viability counter screen; series mostly up to 46.1 µM; viability change, negative = cytotoxic: at the top concentration
# Summary of the method: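 Cytotoxicity check run alongside the ERR antagonist screen: cells exposed to test compounds 17.5 h at 37 C, viability taken as CellTiter-Fluor fluorescence intensity.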
row,SMILES,"viability change, negative = cytotoxic"
1,CCOC(=O)C(C)Oc1cccc2c(=O)n(CC(=O)Nc3ccc4c(c3)OCCO4)ccc12 (configuration not stated),-15.9% (inactive)
2,CCCCC#Cc1nc(NC)c2ncn([C@@H]3O[C@H](CO)[C@@H](O)C3O)c2n1 (some centres not stated),8.43% (inactive)
3,CNCCC=C1c2ccccc2CCc2ccccc21,-15.1% (inactive)
4,CCCOC(=O)c1ccc(O)cc1,5.29% [at 92.2 µM] (inactive)
5,COc1cc(C(O)CO)ccc1O (configuration not stated),16.3% (inactive)
6,CCCCCC[C@@H]([C@@H](C)O)n1cnc2c(N)ncnc21,6.41% (inactive)
7,O=c1cc(-c2ccccc2F)[nH]c2cc3c(cc12)OCO3,-7.39% (inactive)
8,NC(=O)C1=CN(C2OC(COP(=O)(O)OP(=O)(O)OC[C@H]3O[C@@H](n4cnc5c(N)ncnc54)[C@H](OP(=O)(O)O)C3O)C(O)C2O)C=CC1 (some centres not stated),1.72% (inactive)
9,COc1ccc2c(c1)CCC1C2CC[C@@]2(C)C1CC[C@@H]2NCCCCCCN1C(=O)CCC1=O (some centres not stated),-20.7% (inactive)
10,Nc1nc(OCc2ccccc2)c2[nH]cnc2n1,9.55% (inactive)
11,Nc1ncnc2c1ncn2C1CCCC1,10.3% (inactive)
12,CN[C@H](CC(=O)O)C(=O)O,8.92% (inactive)
13,CC(C)Cc1ccc([C@H](C)C(=O)O)cc1,13.6% (inactive)
14,O=C(N[C@H](CO)[C@H](O)c1ccc([N+](=O)[O-])cc1)C(Cl)Cl,3.95% [at 92.2 µM] (inactive)
15,CN1CCc2cc(NC(=O)Nc3cccnc3)ccc21,3.65% (inactive)
16,C=CC1(C)CC(=O)C2(O)C(C)(O1)C(OC(C)=O)C(O)C1C(C)(C)CCC(O)C12C (configuration not stated),-9.55% (inactive)
17,N#C/C(=C\c1ccc(O)c(O)c1)C(=O)NCCc1ccccc1,-17.8% (inactive)
18,N.N.N.N.N.N.N.N.N.N.N.N.N.N.O.O.[Cl-].[Cl-].[Cl-].[Cl-].[Cl-].[Cl-].[Ru+4].[Ru+5].[Ru+5],-18.5% (inactive)
19,C[C@H]1CC2C3CCC4=CC(=O)C=C[C@]4(C)[C@@]3(Cl)[C@@H](O)C[C@]2(C)[C@@]1(O)C(=O)CO (some centres not stated),1.34% (inactive)
20,CNCC[C@H](Oc1ccc(C(F)(F)F)cc1)c1ccccc1,-6.35% (inactive)
21,CC(C)[C@@H]1CC[C@@H](C)C[C@@H]1P(=O)(c1ccccc1)c1ccccc1,6.36% (inactive)
22,C=C1C[C@@]23CC[C@H]4[C@@](C)(CCC[C@@]4(C)C(=O)O)[C@@H]2CC[C@]1(O)C3,-3.05% (inactive)
23,CC1=C(/C=C/C(C)=C/C=C/C(C)=C\C(=O)O)C(C)(C)CCC1,7.92% (inactive)
24,CO/N=C(\C(=O)N[C@@H]1C(=O)N2C(C(=O)O)=C(COC(C)=O)CS[C@H]12)c1csc(N)n1 (stereo in doubt),10% (inactive)
25,Nc1ncnc2c1nc(Sc1ccc(Cl)cc1)n2[C@H]1OC2COP(=O)(O)O[C@@H]2C1O (some centres not stated),1.66% (inactive)
26,Cc1cc(NC(=O)Nc2ccc3c(ccn3C)c2)sn1,2.36% (inactive)

# Assay: qHTS assay to identify small molecule antagonists of the estrogen related receptor (ERR) signaling pathway (AID 1224819;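 note: luminescence from an ERR-driven luciferase reporter measured with One-Glo reagent; nearly all actives have a fitted effect of over 50% in size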)
# Conditions: ERR reporter cell line, luciferase inhibition; series mostly up to 46.1 µM; activity change, negative = inhibition: at the top concentration
# Summary of the method: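 ERR reporter cells were plated at 2,000 cells/well and left 6 h at 37 C/5% CO2 before pin-tool transfer of compounds in DMSO. After 18 h at 37 C, One-Glo was added and luminescence was read 30 min later at room temperature.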
row,SMILES,"activity change, negative = inhibition"
1,CCOC(=O)C(C)Oc1cccc2c(=O)n(CC(=O)Nc3ccc4c(c3)OCCO4)ccc12 (configuration not stated),-3.19% (inactive)
2,CCCCC#Cc1nc(NC)c2ncn([C@@H]3O[C@H](CO)[C@@H](O)C3O)c2n1 (some centres not stated),-10.9% (inactive)
3,CNCCC=C1c2ccccc2CCc2ccccc21,9.5% (inactive)
4,CCCOC(=O)c1ccc(O)cc1,29% [at 92.2 µM] (inactive)
5,CCCCCC[C@@H]([C@@H](C)O)n1cnc2c(N)ncnc21,-13.3% (inactive)
6,O=c1cc(-c2ccccc2F)[nH]c2cc3c(cc12)OCO3,1.04% (inactive)
7,NC(=O)C1=CN(C2OC(COP(=O)(O)OP(=O)(O)OC[C@H]3O[C@@H](n4cnc5c(N)ncnc54)[C@H](OP(=O)(O)O)C3O)C(O)C2O)C=CC1 (some centres not stated),17.6% (inactive)
8,COc1ccc2c(c1)CCC1C2CC[C@@]2(C)C1CC[C@@H]2NCCCCCCN1C(=O)CCC1=O (some centres not stated),-12.7% (inactive)
9,Nc1nc(OCc2ccccc2)c2[nH]cnc2n1,-15.1% (inactive)
10,Nc1ncnc2c1ncn2C1CCCC1,-11.7% (inactive)
11,CN[C@H](CC(=O)O)C(=O)O,12.7% (inactive)
12,CC(C)Cc1ccc([C@H](C)C(=O)O)cc1,3.54% (inactive)
13,CN1CCc2cc(NC(=O)Nc3cccnc3)ccc21,47.9% (inactive)
14,N#C/C(=C\c1ccc(O)c(O)c1)C(=O)NCCc1ccccc1,8.15% (inactive)
15,C[C@H]1CC2C3CCC4=CC(=O)C=C[C@]4(C)[C@@]3(Cl)[C@@H](O)C[C@]2(C)[C@@]1(O)C(=O)CO (some centres not stated),-4.87% (inactive)
16,CC(C)[C@@H]1CC[C@@H](C)C[C@@H]1P(=O)(c1ccccc1)c1ccccc1,9.18% (inactive)
17,C=C1C[C@@]23CC[C@H]4[C@@](C)(CCC[C@@]4(C)C(=O)O)[C@@H]2CC[C@]1(O)C3,2.67% (inactive)
18,CO/N=C(\C(=O)N[C@@H]1C(=O)N2C(C(=O)O)=C(COC(C)=O)CS[C@H]12)c1csc(N)n1 (stereo in doubt),15.4% (inactive)
19,Nc1ncnc2c1nc(Sc1ccc(Cl)cc1)n2[C@H]1OC2COP(=O)(O)O[C@@H]2C1O (some centres not stated),0.626% (inactive)
20,Cc1cc(NC(=O)Nc2ccc3c(ccn3C)c2)sn1,54.6% (inactive)
